Calls of active or inactive are those of the source. Unless noted, how the calls were made is not given here.

The source of these data is PubChem BioAssay.

Experiment [1] in a line: compounds binding Alexa647 anti-His antibody – biochemical, small-molecule microarray, 635 nm fluorescence, artefact control for SMM control protein annotation, primary screen (AID 1128).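 Further: score merges feature fluorescence with signal-to-noise for each printed compound spot.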 To be noted: higher = more signal.
Experiment [2] has as its system Human papillomavirus type 1a E7 protein (residues 1-88). As to the kind of experiment: HPV1a E7 small-molecule binders, primary screen, biochemical, small-molecule microarray, residues 1-88, 635 nm (AID 1129). To be noted: small-molecule microarray binding, fluorescence 635 nm; higher = more signal.
Experiment [3] has as its target Focal adhesion kinase 1 (Homo sapiens) (UniProt Q05397). As to the kind of experiment: PTK2 protein binding on printed compound slides – biochemical, small-molecule microarray, 635/667 nm fluorescence, BSA, DTT, primary screen (AID 1130).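 Further: composite of spot emission at 667 nm and signal to noise over triplicate slides.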 To be noted: 635 nm fluorescence, higher = more signal.
Experiment [4] has as its system Fibrinogen (Alexa647-labelled). As to the kind of experiment: Alexa647-fibrinogen binding to printed small molecules – biochemical, small-molecule microarray, 635/667 nm fluorescence, artefact control for SMM control-protein annotation, profiling panel (AID 1131).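 Further: z-score merges 667 nm fluorescence with per-spot signal-to-noise over triplicate slides.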 To be noted: fibrinogen-A647 binding fluorescence, higher = more signal.
Experiment [5] addresses Follistatin (Homo sapiens) (UniProt P19883). Put plainly: FST protein binding to printed compounds – biochemical, small-molecule microarray, 635/667 nm fluorescence, primary screen (AID 1132). To be noted: 635 nm fluorescence, higher = more signal.
The target in experiment [6] is Fibroblast growth factor 2 (Homo sapiens) (UniProt P09038). Put plainly: basic fibroblast growth factor binding to printed compounds – biochemical, small-molecule microarray, 635/667 nm fluorescence, primary screen (AID 1133). To be noted: FGF2, fluorescence 635/667, higher = more signal.
Chain of Fibroblast growth factor 2 (Homo sapiens) (P09038 whole entry, looked up): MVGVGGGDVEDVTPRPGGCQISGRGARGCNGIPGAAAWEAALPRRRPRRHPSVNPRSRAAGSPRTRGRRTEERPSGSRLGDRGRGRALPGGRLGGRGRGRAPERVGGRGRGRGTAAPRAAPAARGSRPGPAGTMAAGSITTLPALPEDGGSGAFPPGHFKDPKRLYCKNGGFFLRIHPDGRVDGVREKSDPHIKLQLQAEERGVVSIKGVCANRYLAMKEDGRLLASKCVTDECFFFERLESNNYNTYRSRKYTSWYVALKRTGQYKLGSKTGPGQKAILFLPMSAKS
Experiment [7] in a line: JC-1 mitochondrial potential readout, lung cancer cells – cell-based, A549, JC-1 fluorescence, basal, 24 h, 100 nL, profiling panel (AID 1138).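 Further: A549 lung adenocarcinoma cells under basal conditions with no added stimulus; test concentration not given here.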 To be noted: higher = more signal.
In another experiment the test system is Lefty1. Put plainly: Lefty1 protein binding to printed compounds – biochemical, small-molecule microarray, 635/667 nm fluorescence, primary screen (AID 1139). The note with it: fluorescence 635/667, higher = more signal.
Experiment [8] concerns wheat germ agglutinin (Triticum aestivum), Alexa647-labelled. As to the kind of experiment: Alexa647-WGA lectin binding to printed small molecules – biochemical, small-molecule microarray, 635/667 nm fluorescence, artefact control for SMM control-protein annotation, profiling panel (AID 1140).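 Further: score merges 667 nm feature emission with signal to noise over triplicate slides.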 The note with it: WGA-A647 binding, 635 nm fluorescence, higher = more signal.
The target in experiment [9] is Luciferin 4-monooxygenase (Photinus pyralis) (UniProt P08659). Put plainly: inhibition of purified Photinus pyralis luciferase – biochemical, luminescence, purified enzyme, 2006 set, primary screen (AID 1141).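 Further: cell-free assay with purified firefly luciferase at 100 ng per well in PBS; test concentration not given here.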 The note with it: purified firefly luciferase, SteadyGlo luminescence, 30 min; higher = more signal, called active from +8 up or from −8 down.
Chain of Luciferin 4-monooxygenase (Photinus pyralis) (P08659 whole entry, looked up): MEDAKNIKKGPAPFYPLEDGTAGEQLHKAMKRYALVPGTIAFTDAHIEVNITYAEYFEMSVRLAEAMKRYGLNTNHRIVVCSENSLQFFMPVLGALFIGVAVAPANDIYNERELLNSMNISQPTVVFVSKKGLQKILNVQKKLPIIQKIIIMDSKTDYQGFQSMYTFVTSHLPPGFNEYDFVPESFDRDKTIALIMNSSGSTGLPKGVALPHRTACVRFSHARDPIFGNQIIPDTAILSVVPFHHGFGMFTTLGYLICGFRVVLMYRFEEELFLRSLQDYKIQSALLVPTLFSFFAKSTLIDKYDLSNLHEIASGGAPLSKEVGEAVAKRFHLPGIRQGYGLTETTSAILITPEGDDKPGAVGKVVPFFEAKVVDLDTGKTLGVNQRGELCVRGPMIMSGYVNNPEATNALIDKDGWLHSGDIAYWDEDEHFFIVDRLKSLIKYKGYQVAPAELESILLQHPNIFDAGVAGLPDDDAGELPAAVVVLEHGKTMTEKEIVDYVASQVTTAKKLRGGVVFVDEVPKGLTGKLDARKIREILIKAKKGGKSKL
In experiment [10] the test system is Wnt5a (protein binding on small-molecule microarray). Put plainly: small molecules binding Wnt5a protein – biophysical, small-molecule microarray, 635/667 nm fluorescence, primary screen (AID 1142).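 Further: fluorescence read at 667 nm with signal to noise per printed feature.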 The note with it: 635 nm fluorescence, higher = more signal.
The nature of experiment [11]: ATP-based viability of Huh7 replicon cells – cell-based, CellTiter-Glo luminescence, basal, 48 h, cytotoxicity control for HCV replication inhibitor project, primary screen (AID 1143).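 Further: Huh7 hepatoma cells carrying a hepatitis C replication reporter with no stimulus; test concentration not given here.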 To be noted: higher = more signal, called active from +8 up or from −8 down. (Replicon systems follow genome replication, usually without infectious particles.)
Experiment [12] in a line: Pseudomonas biofilm growth suppression – PAO1 strain, BacTiter-Glo luminescence, LB-PBS, primary screen (AID 1144). To be noted: P. aeruginosa PAO1 biofilm, 12 h, higher = more signal.
Experiment [13] is described as follows: basal CRE-LacZ reporter activity in PC12 – cell-based, unstimulated, primary screen (AID 1145). To be noted: no forskolin, luminescence, 4.5 h, higher = more signal, called active from +8 up or from −8 down.
Experiment [14] can be described thus: forskolin-driven CRE-LacZ activity in PC12 – cell-based, CRE-LacZ reporter, forskolin-stimulated, primary screen (AID 1146).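 Further: PC12 cells with 6xCRE LacZ reporter stimulated by forskolin 10 µM; beta-galactosidase reporter signal reflecting CREB driven transcription.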 The note with it: luminescence, 4.5 h, higher = more signal, called active from +8 up or from −8 down.
Experiment [15] has as its target Streptavidin (Streptomyces avidinii) (UniProt P22629). Put plainly: compounds binding control protein streptavidin – biophysical, small-molecule microarray, 635/667 nm fluorescence, artefact control for SMM compound annotation, primary screen (AID 1147).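 Further: signal reflects streptavidin binding to arrayed compounds as a control protein.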 The note with it: higher = more signal.
Experiment [16] can be described thus: probe aInhba binding on compound microarray – biochemical, small-molecule microarray, 635/667 nm fluorescence, primary screen (AID 1148).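 Further: score merges 667nm spot fluorescence with signal-to-noise for antibody binding to printed compounds.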 The note with it: higher = more signal.
Experiment [17] has as its target Torsin-1A (Homo sapiens) (UniProt O14656). Put plainly: TOR1A wild-type binding on microarray – cell lysate, small-molecule microarray, lysate, 635/667 nm, primary screen (AID 1149). The note with it: COS7 hTOR1A-WT lysate, 635 nm fluorescence, higher = more signal.
Experiment [18] has the same target. Put plainly: torsin A mutant lysate binding on microarrays – cell lysate, small-molecule microarray, COS7 lysate, 635/667 nm fluorescence, primary screen (AID 1150).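 Further: score pools 667 nm emission and signal to noise measuring lysate protein binding.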 The note with it: COS7 hTOR1A mutant lysate, 635 nm fluorescence, higher = more signal.
The test system of experiment [19] is Sonic hedgehog protein (Shh). Put plainly: Sonic hedgehog microarray binding compounds – biochemical, small-molecule microarray, 635/667 nm fluorescence, primary screen (AID 1151).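 Further: Shh protein binding to compounds spotted on small-molecule microarray slides; score combines spot fluorescence intensity with signal-to-noise across triplicate slides.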 The note with it: 635 nm fluorescence, higher = more signal.

Chain of Torsin-1A (Homo sapiens) (O14656 whole entry, looked up): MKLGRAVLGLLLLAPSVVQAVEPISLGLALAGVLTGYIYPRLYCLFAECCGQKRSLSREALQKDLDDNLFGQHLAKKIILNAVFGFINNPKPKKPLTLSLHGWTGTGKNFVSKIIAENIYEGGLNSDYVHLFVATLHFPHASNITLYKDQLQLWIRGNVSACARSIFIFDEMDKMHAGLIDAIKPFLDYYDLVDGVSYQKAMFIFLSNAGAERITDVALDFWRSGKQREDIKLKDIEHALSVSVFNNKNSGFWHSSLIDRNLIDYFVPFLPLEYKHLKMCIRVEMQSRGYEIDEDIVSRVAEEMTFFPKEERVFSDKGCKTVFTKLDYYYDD
Chain of Focal adhesion kinase 1 (Homo sapiens) (Q05397 whole entry, looked up): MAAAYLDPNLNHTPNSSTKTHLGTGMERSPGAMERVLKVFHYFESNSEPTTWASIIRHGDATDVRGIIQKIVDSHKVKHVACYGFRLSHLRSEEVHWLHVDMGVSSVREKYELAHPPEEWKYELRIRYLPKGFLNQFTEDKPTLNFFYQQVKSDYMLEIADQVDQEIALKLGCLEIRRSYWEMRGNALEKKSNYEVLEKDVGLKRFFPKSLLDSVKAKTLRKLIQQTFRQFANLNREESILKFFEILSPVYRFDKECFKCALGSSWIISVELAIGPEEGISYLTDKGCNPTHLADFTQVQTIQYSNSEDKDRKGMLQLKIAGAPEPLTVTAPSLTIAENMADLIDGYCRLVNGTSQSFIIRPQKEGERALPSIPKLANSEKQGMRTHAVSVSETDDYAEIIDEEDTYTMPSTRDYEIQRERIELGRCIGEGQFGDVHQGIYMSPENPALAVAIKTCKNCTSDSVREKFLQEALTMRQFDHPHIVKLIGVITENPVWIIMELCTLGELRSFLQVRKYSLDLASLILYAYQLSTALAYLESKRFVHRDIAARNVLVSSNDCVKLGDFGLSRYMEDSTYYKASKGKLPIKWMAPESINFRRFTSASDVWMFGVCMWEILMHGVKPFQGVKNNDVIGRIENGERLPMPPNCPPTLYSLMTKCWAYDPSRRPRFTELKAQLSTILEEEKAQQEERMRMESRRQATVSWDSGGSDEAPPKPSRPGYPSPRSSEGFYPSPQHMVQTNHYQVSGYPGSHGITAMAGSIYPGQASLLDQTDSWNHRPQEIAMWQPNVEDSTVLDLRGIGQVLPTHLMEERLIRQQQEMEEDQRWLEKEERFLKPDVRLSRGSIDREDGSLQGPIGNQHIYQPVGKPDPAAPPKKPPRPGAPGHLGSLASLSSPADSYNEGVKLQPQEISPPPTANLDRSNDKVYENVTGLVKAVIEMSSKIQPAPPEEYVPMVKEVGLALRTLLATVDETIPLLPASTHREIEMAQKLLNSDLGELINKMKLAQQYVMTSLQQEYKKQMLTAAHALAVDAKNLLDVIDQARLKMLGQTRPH
Chain of Streptavidin (Streptomyces avidinii) (P22629 whole entry, looked up): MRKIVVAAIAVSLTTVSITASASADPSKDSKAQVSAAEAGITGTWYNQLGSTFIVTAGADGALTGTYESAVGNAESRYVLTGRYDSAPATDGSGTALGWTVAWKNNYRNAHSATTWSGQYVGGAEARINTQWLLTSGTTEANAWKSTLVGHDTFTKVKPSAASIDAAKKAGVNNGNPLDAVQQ
Chain of Follistatin (Homo sapiens) (P19883 whole entry, looked up): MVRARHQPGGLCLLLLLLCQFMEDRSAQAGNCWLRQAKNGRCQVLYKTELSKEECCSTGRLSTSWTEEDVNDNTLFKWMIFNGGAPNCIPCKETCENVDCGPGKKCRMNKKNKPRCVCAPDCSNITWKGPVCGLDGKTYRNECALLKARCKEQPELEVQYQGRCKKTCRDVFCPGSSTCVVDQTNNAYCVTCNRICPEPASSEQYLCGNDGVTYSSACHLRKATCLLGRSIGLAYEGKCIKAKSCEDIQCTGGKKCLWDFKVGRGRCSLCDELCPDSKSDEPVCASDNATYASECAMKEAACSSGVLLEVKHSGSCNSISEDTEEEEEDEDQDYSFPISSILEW

Turning to `O=C(NN=C1C[C@@H](O)[C@@H](O)[C@@H]2[C@@H]3C(=O)N(C[C@@H]4CCCO4)C(=O)[C@@H]3CC[C@H]12)OCc1ccccc1`, the composite z-score in experiment [1] was -0.0516; in experiment [2] it was 0.0327; in experiment [3] it was -0.147; in experiment [4], 0.271; in experiment [5], -0.606; in experiment [6] it was -0.183. Moreover, the composite z-score in the experiment on Lefty1 is -0.793; in experiment [8] it was 0.717; in experiment [10] it was -0.222; in experiment [15], 0.281; in [16], -0.341; in the experiment with Torsin-1A (Homo sapiens) [17], 0.146. The composite z-score in the experiment with Torsin-1A (Homo sapiens) [18] was 0.219; in experiment [19], -0.824. For the same molecule, the z-score in [7] is -0.0539; in experiment [9], 0.304 (inactive); in experiment [11], 0.348 (inactive); in experiment [12], 0.458 (inactive); in [13], -0.834 (inactive); in [14], -0.105 (inactive).
Take `CO[C@H]1COC(=O)[C@@H](C)COC(=O)[C@@H](OCc2ccccc2)C=C[C@@H]1C`: the composite z-score in experiment [1] is -0.328; in experiment [2], -0.869; in [3] it was 0.106; in [4] it was -0.648; in experiment [5], -0.17; in experiment [6], 0.193. Moreover, the composite z-score in the experiment with Lefty1 is 0.0823; in experiment [8], -1.08; in [10], 0.007; in experiment [15], -0.136; in [16], -0.016; with Torsin-1A (Homo sapiens) [17] it was 0.743. Further, the composite z-score was -0.253 in the experiment with Torsin-1A (Homo sapiens) [18] and 0.214 in experiment [19]. The z-score in experiment [7] was 0.651; in experiment [9], -0.415 (inactive); in [11], -0.0174 (inactive); in experiment [12], 0.304 (inactive); in experiment [13] it was -0.0293 (inactive); in experiment [14], -0.803 (inactive).
Take `CC(CCN1CCc2nc(-c3ccccc3)c(-c3ccccc3)cc2C1)=NOC[C@@H](O)COCc1ccco1`: the composite z-score in experiment [1] is 0.567; in experiment [2], 0.697; in [3], 0.475; in experiment [4] it was 0.19; in experiment [5], 1.15; in [6], 0.496. Further, the composite z-score with Lefty1 is 1.03; in experiment [8], 0.679; in experiment [10], 0.133; in [15], 0.526; in [16] it was -0.0589; with Torsin-1A (Homo sapiens) [17], 1.15. Further, the figures for the composite z-score (with Torsin-1A (Homo sapiens) [18]; in [19]) were 1.25 and 1.31, respectively. For the same molecule, the z-score in [7] is 2; in experiment [9] it was -1.46 (inactive); in experiment [11], 0.42 (inactive); in [12], -0.255 (inactive); in [13], -0.878 (inactive); in experiment [14] it was -0.724 (inactive).
Regarding `COc1cccc([C@H]2Oc3ccc(OC)cc3C(=NO[C@@H]3O[C@H](COC(C)=O)[C@@H](OC(C)=O)[C@H](OC(C)=O)[C@H]3OC(C)=O)[C@@H]2O)c1`, the composite z-score is 0.238 in [1]; 0.23 in [2]; 0.478 in [3]; -0.339 in [4]; -0.0006 in experiment [5]; 0.192 in experiment [6]. The composite z-score was 0.228 with Lefty1; -0.639 in experiment [8]; 0.186 in [10]; -0.0198 in experiment [15]; -0.163 in [16]; 0.29 with Torsin-1A (Homo sapiens) [17]. Further, the composite z-score with Torsin-1A (Homo sapiens) [18] turned out to be 0.461; in experiment [19] it was 0.149. Further, the z-score in experiment [7] is -0.172; in experiment [9], 0.713 (inactive); in [11], -0.202 (inactive); in experiment [12] it was 0.0537 (inactive); in experiment [13] it was 0.336 (inactive); in experiment [14], 0.38 (inactive).
For the molecule `COc1cccc([C@H]2Oc3ccc(OC)cc3C(=NO[C@H](C)c3cn([C@H](CO)Cc4ccccc4)nn3)[C@@H]2O)c1`, the composite z-score in experiment [1] was 0.533; in experiment [2], -0.323; in experiment [3], -0.181; in [4], -0.095; in [5], -0.0053; in experiment [6], 0.185. The composite z-score is 0.0027 in the experiment with Lefty1; -0.124 in experiment [8]; -0.0943 in experiment [10]; -0.706 in experiment [15]; -0.104 in experiment [16]; -0.0667 in the experiment with Torsin-1A (Homo sapiens) [17]. Also, the composite z-score worked out at 1.44 with Torsin-1A (Homo sapiens) [18] and 0.326 in [19]. Besides, the z-score in [7] was -0.685; in experiment [9], 0.417 (inactive); in experiment [11], 0.474 (inactive); in [12], 0.829 (inactive); in experiment [13], 3.87 (inactive); in experiment [14], -0.345 (inactive).
